Consider 40 molecules from PubChem BioAssay.

Activity calls are given as the source filed them.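 The calls were made as follows: active = GFP response below 50% of the DMSO control; inconclusive = fewer than 70 events counted for a yeast strain; inactive = the rest.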

The first experiment is described as follows: hit retest on RPL19A-GFP reporter strain – cell-based, S. cerevisiae, flow cytometry, cherry picks, mother/daughter gates, confirmation (AID 2270). Conditions: 3 h, at 10 µM, stronger effect = lower value, 100 = same GFP as DMSO wells. On the technique in general: A flow cytometer gives signals particle by particle.
For `Cc1c(O)nc(SC2CC(=O)N(c3ccccc3)C2=O)[nH]c1=O` (stereo not given), the GFP response vs DMSO was 96.4% (inactive).
Same read-out and setting: then `COC(=O)c1ccc(/C=N\NC(=O)c2ccc(C)cc2Cl)cc1`, with 98.6% (inactive); and `Cc1cccc(CS(=O)(=O)c2ncc(Cl)c(C(=O)NCc3ccccc3)n2)c1`, with 99% (inactive).
In the case of `Cc1ccc(S(=O)(=O)N2CCCC2C(=O)OCc2ccco2)cc1` (stereo not given), the GFP response vs DMSO is 103% (inactive).
Still for that read-out and setting: then `Clc1ccc(N=c2ssnc2Cl)cc1`, with 97.8% (inactive).
For `O=C1c2ccccc2C(=O)C2OC12` (stereo not given), the GFP response vs DMSO is 101% (inactive).
With `CCCc1[nH]nc2c1C(c1ccc(OC)cc1OC)C(C#N)=C(N)O2` (stereo not given), the GFP response vs DMSO was 99.8% (inactive).
With `O=[N+]([O-])c1ncccc1OCc1ccc(-c2ccccc2)cc1`, the GFP response vs DMSO was 101% (inactive).
Regarding `C/C(=N/NS(=O)(=O)c1ccccc1)c1ccc(NC(=O)C(F)(F)F)cc1`, the GFP response vs DMSO is 102% (inactive).
Consider `O=C1c2ccsc2SCCN1Cc1ccccc1`, for which the GFP response vs DMSO was 93.8% (inactive).
The same measure, in the same setting: then `CCc1ccc(-c2csc(NC(=O)COC(=O)CCc3nc4ccccc4s3)n2)cc1`, with 105% (inactive); and `COc1ccc(-c2nn(-c3ccccc3)cc2C(=O)NC(=S)NNC(=O)c2ccncc2)cc1`, with 100% (inactive); and `CCOC(=O)Cc1csc(NC(=O)CSc2nnc(-c3ccc(C)cc3)o2)n1`, with 101% (inactive).
Same read-out and setting: to `CCOC(=O)C1=C(Cc2ccc(Cl)cc2)C(=O)c2ccccc2C1=O` belongs 99.1% (inactive); to `COC(=O)c1ccc(N2C(=O)CC(SCCN)C2=O)cc1` (stereo not given), 98.7% (inactive).
Same read-out and setting: to `O=S1(=O)Nc2c(ccc3cccnc23)-c2ccccc21` belongs 89.9% (inactive); to `Cc1cccc2c1NC(=O)/C2=C\C(=O)c1cccs1`, 97.2% (inactive); to `Nc1cccnc1S(=O)(=O)c1cccc(C(F)(F)F)c1`, 97.6% (inactive).
As to `CC(Oc1ccc(Br)cc1)C(=O)Nc1nc(-c2ccccn2)cs1` (stereo not given), the GFP response vs DMSO is 104% (inactive).
Regarding `O=C1Nc2ccccc2C(=O)C1(Cl)Cc1ccccc1` (stereo not given), the GFP response vs DMSO is 89.6% (inactive).
Take `Cc1ccc(C(c2cc(Cl)c3cccnc3c2O)N2CCN(C)CC2)cc1` (stereo not given): the GFP response vs DMSO is 81.4% (inactive).
On to `Cc1ccc(C)c(NC(=O)c2ccccc2O)c1`, for which the GFP response vs DMSO was 98.5% (inactive).
As for `CN(C)CCCNc1cc(C(C)(C)C)nc2c(-c3ccc(Cl)cc3)cnn12`, the GFP response vs DMSO is 93.6% (inactive).
Regarding `O=C(O)c1ccc(N/N=C/c2c(F)cccc2Cl)cc1`, the GFP response vs DMSO was 99.5% (inactive).
Take `O=C(O)c1ccccc1C(=O)N1CCN(c2cccc(Cl)c2)CC1`: the GFP response vs DMSO is 97.2% (inactive).
For `O=C(COC(=O)CCc1nc2ccccc2s1)Nc1nc(-c2ccccc2)cs1`, the GFP response vs DMSO was 101% (inactive).
As for `O=[N+]([O-])c1cc(O)c2ncccc2c1`, the GFP response vs DMSO is 99.1% (inactive).
With `NC1=NC(=O)C(CC(=O)c2ccc(Cl)cc2)S1` (stereo not given), the GFP response vs DMSO was 99.9% (inactive).
As for `NC(=O)C1CCN(C(=S)NCCc2ccccc2)CC1`, the GFP response vs DMSO is 97.3% (inactive).
In the case of `COc1ccc(-c2cc(C(F)(F)F)nc(S(C)(=O)=O)n2)cc1`, the GFP response vs DMSO was 102% (inactive).
For `Oc1c(C(Nc2cccc(C(F)(F)F)c2)c2ccncc2)ccc2cccnc12` (stereo not given), the GFP response vs DMSO is 105% (inactive).
Regarding `CC(=O)Nc1cccc(Oc2ccc(-c3noc(C)n3)cc2)c1`, the GFP response vs DMSO is 95.8% (inactive).
For the molecule `N#C/C(C(=O)Nc1ccc(Cl)cc1)=C(/S)Nc1ccccc1`, the GFP response vs DMSO is 98.8% (inactive).
The same measure, in the same setting: to `COc1ccc(NC2=C(Cl)C(=O)N(CCc3ccccc3)C2=O)c(OC)c1` belongs 98% (inactive); to `CCN=C(NCC)SC1CC(=O)N(c2cccc(OCC)c2)C1=O` (stereo not given), 99.2% (inactive); to `Cn1c(=O)[nH]c(=O)c2c1nc(N1CCCCC1)n2CCOc1ccccc1`, 99% (inactive).
The same measure, in the same setting: to `CC(=O)Nc1ccc(NC(=O)c2nc(S(=O)(=O)Cc3ccccc3)ncc2Cl)cc1` belongs 98.5% (inactive); to `COc1cc(CCN2C(=O)c3cccc4cccc(c34)C2=O)c(S(=O)(=O)NCCCO)cc1OC`, 99.1% (inactive).
With `CCOc1cc(C)c(S(=O)(=O)N2CCCC2)cc1C`, the GFP response vs DMSO is 90% (inactive).
For `CC1CCCCN1S(=O)(=O)c1ccc(C(=O)Nc2nnc(-c3ccccc3Cl)o2)cc1` (stereo not given), the GFP response vs DMSO was 97.8% (inactive).

Staying with this experiment, now noted: 3 h, measured here: daughter cell gate, at 10 µM, stronger effect = lower value, 100 = same GFP as DMSO wells.
`Cc1c(O)nc(SC2CC(=O)N(c3ccccc3)C2=O)[nH]c1=O` (stereo not given) showed a GFP response vs DMSO of 96.5%.
The molecule `COC(=O)c1ccc(/C=N\NC(=O)c2ccc(C)cc2Cl)cc1` displayed a GFP response vs DMSO of 98.9%.
`Cc1cccc(CS(=O)(=O)c2ncc(Cl)c(C(=O)NCc3ccccc3)n2)c1` displayed a GFP response vs DMSO of 96.4%.
Regarding `Cc1ccc(S(=O)(=O)N2CCCC2C(=O)OCc2ccco2)cc1` (stereo not given), the GFP response vs DMSO came to 103%.
The molecule `Clc1ccc(N=c2ssnc2Cl)cc1` showed a GFP response vs DMSO of 99.2%.
Molecule `O=C1c2ccccc2C(=O)C2OC12` (stereo not given) gave a GFP response vs DMSO of 99.6%.
In turn, `CCCc1[nH]nc2c1C(c1ccc(OC)cc1OC)C(C#N)=C(N)O2` (stereo not given) showed a GFP response vs DMSO of 99.9%.
Same read-out and setting: then `O=[N+]([O-])c1ncccc1OCc1ccc(-c2ccccc2)cc1`, with 99.6%; and `C/C(=N/NS(=O)(=O)c1ccccc1)c1ccc(NC(=O)C(F)(F)F)cc1`, with 103%.
In turn, `O=C1c2ccsc2SCCN1Cc1ccccc1` gave a GFP response vs DMSO of 92.9%.
Still for that read-out and setting: to `CCc1ccc(-c2csc(NC(=O)COC(=O)CCc3nc4ccccc4s3)n2)cc1` belongs 102%.
Same read-out and setting: then `COc1ccc(-c2nn(-c3ccccc3)cc2C(=O)NC(=S)NNC(=O)c2ccncc2)cc1`, with 101%; and `CCOC(=O)Cc1csc(NC(=O)CSc2nnc(-c3ccc(C)cc3)o2)n1`, with 98.8%; and `CCOC(=O)C1=C(Cc2ccc(Cl)cc2)C(=O)c2ccccc2C1=O`, with 98.5%.
On the same count and under the same terms, to `COC(=O)c1ccc(N2C(=O)CC(SCCN)C2=O)cc1` (stereo not given) belongs 100%; to `O=S1(=O)Nc2c(ccc3cccnc23)-c2ccccc21`, 91.7%.
The molecule `Cc1cccc2c1NC(=O)/C2=C\C(=O)c1cccs1` displayed a GFP response vs DMSO of 91.1%.
Same read-out and setting: then `Nc1cccnc1S(=O)(=O)c1cccc(C(F)(F)F)c1`, with 97.1%.
For the molecule `CC(Oc1ccc(Br)cc1)C(=O)Nc1nc(-c2ccccn2)cs1` (stereo not given), the GFP response vs DMSO came to 95.9%.
With `O=C1Nc2ccccc2C(=O)C1(Cl)Cc1ccccc1` (stereo not given), the GFP response vs DMSO worked out at 91.9%.
`Cc1ccc(C(c2cc(Cl)c3cccnc3c2O)N2CCN(C)CC2)cc1` (stereo not given): the GFP response vs DMSO was 94.4%.
The same measure, in the same setting: to `Cc1ccc(C)c(NC(=O)c2ccccc2O)c1` belongs 97%.
Take `CN(C)CCCNc1cc(C(C)(C)C)nc2c(-c3ccc(Cl)cc3)cnn12`: the GFP response vs DMSO was determined as 89%.
Molecule `O=C(O)c1ccc(N/N=C/c2c(F)cccc2Cl)cc1` gave a GFP response vs DMSO of 100%.
Turning to `O=C(O)c1ccccc1C(=O)N1CCN(c2cccc(Cl)c2)CC1`, the GFP response vs DMSO came to 97%.
`O=C(COC(=O)CCc1nc2ccccc2s1)Nc1nc(-c2ccccc2)cs1`: the GFP response vs DMSO is 100%.
The molecule `O=[N+]([O-])c1cc(O)c2ncccc2c1` returned a GFP response vs DMSO of 94.2%.
As to `NC1=NC(=O)C(CC(=O)c2ccc(Cl)cc2)S1` (stereo not given), the GFP response vs DMSO came out at 100%.
Molecule `NC(=O)C1CCN(C(=S)NCCc2ccccc2)CC1` had a GFP response vs DMSO of 99.5%.
Still for that read-out and setting: to `COc1ccc(-c2cc(C(F)(F)F)nc(S(C)(=O)=O)n2)cc1` belongs 104%; to `Oc1c(C(Nc2cccc(C(F)(F)F)c2)c2ccncc2)ccc2cccnc12` (stereo not given), 104%.
With `CC(=O)Nc1cccc(Oc2ccc(-c3noc(C)n3)cc2)c1`, the GFP response vs DMSO stood at 93.4%.
As for `N#C/C(C(=O)Nc1ccc(Cl)cc1)=C(/S)Nc1ccccc1`, the GFP response vs DMSO worked out at 98.9%.
The same measure, in the same setting: then `COc1ccc(NC2=C(Cl)C(=O)N(CCc3ccccc3)C2=O)c(OC)c1`, with 96.6%; and `CCN=C(NCC)SC1CC(=O)N(c2cccc(OCC)c2)C1=O` (stereo not given), with 97.1%.
`Cn1c(=O)[nH]c(=O)c2c1nc(N1CCCCC1)n2CCOc1ccccc1`: the GFP response vs DMSO is 99.5%.
On the same count and under the same terms, to `CC(=O)Nc1ccc(NC(=O)c2nc(S(=O)(=O)Cc3ccccc3)ncc2Cl)cc1` belongs 99.8%; to `COc1cc(CCN2C(=O)c3cccc4cccc(c34)C2=O)c(S(=O)(=O)NCCCO)cc1OC`, 98.5%.
In the case of `CCOc1cc(C)c(S(=O)(=O)N2CCCC2)cc1C`, the GFP response vs DMSO amounted to 83.8%.
Same read-out and setting: then `CC1CCCCN1S(=O)(=O)c1ccc(C(=O)Nc2nnc(-c3ccccc3Cl)o2)cc1` (stereo not given), with 97.9%.
